Screening data (PubChem)
hgDAF-12 ag: activates the H. glycines DAF-12 receptor ligand-binding domain; HEK293 GAL4-hgDAF12 UAS-luciferase reporter, agonist luminescence; normalized to butyrate control; activation, % at 6.8 µM; 370,000 tested, 1.8% active; AID 687014;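 active means activation above a cutoff set at the mean of all screened compounds plus 3 SD, cut at about 10% in these data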;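 further: 0% = DMSO wells and 100% = sodium butyrate wells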
hcDAF12 agonist: activates DAF-12 receptor from parasite H. contortus. 370,000 tested, 1.4% active. HEK293 hcDAF-12 lit1-tk-luc reporter, luminescence; 0% DMSO, 100% Δ7-dafachronic acid. activation, % at 6.8 µM. AID 652067;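 active means activation above the mean of all tested compounds plus 3 SD, cut at about 5.5% in these data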;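 further: 100% = response to 3 µM Δ7-dafachronic acid high control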
DAX1 inh-1: inhibits human nuclear receptor DAX1; inhibition, % at 6.75 µM; P51843; 340,000 tested, 0.99% active; HEK293 Gal4-DAX1 luciferase reporter, luminescence; AID 504766;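 active means inhibition above the mean over all tested compounds plus 3 SD, cut at about 4.2% in these data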;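 further: 0% = DAX1-transfected cells with DMSO and 100% = empty-vector control cells with DMSO; inhibition shows as a rise in luminescence from relieved DAX1 repression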
DAX1 inh-2: blocks DAX1 repression of SF-1 activated StAR promoter | HEK293T StAR-luciferase reporter, SF-1/DAX-1 repression relief | inhibition, % at 6.8 µM | 370,000 tested, 1.1% active;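 active means inhibition above the mean over all tested compounds plus 3 SD, cut at about 3.6% in these data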;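 further: 0% = DAX-1 cells with DMSO and 100% = cells lacking DAX-1 with DMSO; higher inhibition means more luminescence from relief of DAX-1 repression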
AHR activator: human AHR activation; P35869; AHR-responsive luciferase reporter cells, luminescence; activation, % at 5 µM; 320,000 tested, 2.5% active; AID 2796; in the data active means activation above about 47%;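 further: 0% = vehicle wells and 100% = reference agonist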
ssDAF12 agonist: S. stercoralis DAF-12 activation, primary screen. HEK293 ssDAF-12/GRIP1 lit1-tk-luc reporter, luminescence; % of 3 µM dafachronic acid response. activation, % at 6.8 µM. 370,000 tested, 1% active;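 active means activation above the mean over all tested compounds plus 3 SD, cut at about 0.9% in these data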;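 further: 0% = DMSO-only wells and 100% = 3 µM delta7-dafachronic acid wells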
hgDAF12 ag: confirmation of H. glycines DAF-12 agonists | shares compounds with hgDAF-12 ag | HEK293 GAL4-hgDAF12 luciferase reporter, agonist mode; percent of butyrate response | activation, % at 6.8 µM | 3,300 tested, 80% active | AID 743050;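 active means mean activation over triplicate wells above the hit cutoff derived from the earlier primary screen, cut at about 11% in these data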;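 further: 0% = DMSO low control and 100% = 2 mM sodium butyrate high control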
LXRb DAF12 ctr: LXR-beta agonism as DAF-12 counter-screen; shares compounds with hgDAF-12 ag; HEK293 Gal4-LXR luciferase reporter, 24 h; activation, % at 6.8 µM; 3,300 tested, under 10 active;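 active means mean activation of the triplicate above a set limit carried over from the primary screen, none filed active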
Target sequence (P55055 whole entry, looked up, the tested form may be a part): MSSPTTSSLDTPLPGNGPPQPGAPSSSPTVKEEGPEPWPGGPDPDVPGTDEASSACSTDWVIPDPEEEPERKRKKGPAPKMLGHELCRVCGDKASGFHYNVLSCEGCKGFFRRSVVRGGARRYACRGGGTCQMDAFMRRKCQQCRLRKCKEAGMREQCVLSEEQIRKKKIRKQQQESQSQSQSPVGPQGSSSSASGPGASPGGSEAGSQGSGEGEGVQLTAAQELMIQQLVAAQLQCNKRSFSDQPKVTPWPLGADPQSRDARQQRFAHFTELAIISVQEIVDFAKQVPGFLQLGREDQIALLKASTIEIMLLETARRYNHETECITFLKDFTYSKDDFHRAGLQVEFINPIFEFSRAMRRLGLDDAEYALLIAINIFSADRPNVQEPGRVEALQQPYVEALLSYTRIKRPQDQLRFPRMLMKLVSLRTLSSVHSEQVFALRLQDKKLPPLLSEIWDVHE
Numbers without * were called inactive; x = no result shown. Only some compounds are listed: those with a hit (about 5.7% of all), similar ones and a draw of the others.

SMILES	hgDAF-12 ag	hcDAF12 agonist	DAX1 inh-1	DAX1 inh-2	AHR activator	ssDAF12 agonist	hgDAF12 ag	LXRb DAF12 ctr
COc1ccc(-c2cccc(NC(=O)c3ccco3)c2)nn1	0.6	-1.8	0.0	-2.6	6.6	-1.5	x	x
CN(C)c1cccc(/C=C2\CC3(OC(=O)c4ccccc4)CCCN2C3)c1 (stereo not drawn)	22.4*	-1.3	x	0.5	x	-0.6	0.2	0.0
CCN(CC)c1ccc(NC(=S)NC(=O)c2ccco2)cc1	16.1*	0.4	0.2	2.7	3.0	-1.5	6.4	0.4
Cc1ccccc1-c1ccc2c(c1)[C@@H]1C[C@H](N(C)C(=O)Nc3ccccc3)[C@H]([C@H](C)O)CN1CC2	-1.0	-1.9	x	0.2	x	-0.3	x	x
COC(=O)c1ccccc1Oc1ccc(NC(=O)c2ccco2)cc1	13.5*	-0.9	2.7	0.2	1.6	-1.4	-1.7	0.0
CCCOc1ccc(-c2c(=O)n(O)c3ccccc3[n+]2[O-])cc1	20.2*	6.2*	2.9	4.5*	6.4	-0.6	13.2*	0.3
O=C(Nc1ccc(Cl)cn1)c1ccc2c(Cl)c3c(nc2c1)CCC3	15.0*	1.9	2.8	1.8	1.0	-1.4	7.7	1.2
Cc1csc(NC(=O)c2ccc3c(c2)OCO3)n1	16.6*	4.4	0.6	1.7	7.8	-0.5	15.9*	0.9
CC(C)=C(NC(=O)c1ccccc1)C(=O)N/N=C/c1ccc(O)cc1	7.5	1.9	0.1	0.1	5.4	-0.6	x	x
CCC(C)NC(=O)c1cc(-c2ccccc2O)on1 (stereo not drawn)	13.5*	2.8	1.0	3.4	-5.8	-0.6	8.5	0.3
FC(F)(F)c1cnc2c(-c3ccccc3)n[nH]c2c1	14.3*	4.4	x	1.3	x	0.5	7.3	0.3
Cn1c(SCC(=O)NCC2CCCO2)nnc1-c1c[nH]c2ccccc12 (stereo not drawn)	2.0	-0.1	1.1	-0.7	0.6	0.0	x	x
C=CCn1c(=N)n(CC(=O)OC)c2ccccc21	-0.9	-0.2	2.2	0.6	4.3	-0.8	x	x
Cc1cc2c(NC(=O)CCCC(=O)O)cccc2nn1	3.1	0.4	-0.4	-0.2	-1.1	0.1	x	x
O=C(NCCN1CCOCC1)C1CC(=O)N(c2ccc(Cl)cc2)C1 (stereo not drawn)	1.9	1.7	0.9	-0.2	0.6	0.1	x	x
O=C(NC1CCC1)C1CCC(=O)N(Cc2cccc(F)c2)C1 (stereo not drawn)	-1.1	-1.2	0.5	-0.7	x	-0.9	x	x
COc1cccc(/C=N\NC(C)=O)c1OC/C=C/c1ccccc1	0.2	-2.4	-0.8	-2.1	x	-1.6	x	x
Cc1nc2ccc(NC(=O)c3ccc4ccccc4n3)cc2s1	3.1	2.7	1.2	0.8	6.5	-1.0	x	x
O=C1[C@H]2[C@@H](c3ccc(Cl)cc3)N3C(=O)N(c4cccc(Cl)c4)C(=O)[C@@]3(Cc3ccccc3)[C@H]2C(=O)N1C1CCCCC1	-1.5	-0.5	1.0	0.0	-3.0	-1.5	x	x
O=C(NC1CCCCC1)c1cc(-c2ccc(O)cc2)on1	9.1	3.9	0.4	1.8	-2.6	-0.4	x	x
COc1ccc2occ(C(=O)c3cccs3)c2c1	15.0*	4.4	2.3	0.5	7.0	-0.8	13.2*	0.4
COc1ccc(CCN(C)C(=O)C2CCN(Cc3cccc(OC)c3OC)CC2)cc1OC	-2.3	0.5	0.4	-0.1	0.8	-1.3	x	x
Cc1ccc(C(=O)Cn2c(=N)n(CCN3CCOCC3)c3ccccc32)cc1	2.5	2.7	-0.1	0.1	33.9	-0.5	x	x
Cc1ccnc(NC(=O)/C=C/c2cccs2)c1	16.0*	5.6*	0.9	3.4	7.1	0.5	18.8*	1.0
Nc1c(OS(=O)(=O)c2ccccc2)cccc1OS(=O)(=O)c1ccccc1	17.5*	1.5	2.7	3.5	x	0.1	14.5*	0.7
C=CCc1c(C)nc2cc(-c3ccc(C)cc3)[nH]n2c1=O	13.8*	6.3*	3.6	1.6	50.3*	1.0*	11.3*	0.9
CCOc1ccc(CN(CCC#N)C(=S)NC(=O)c2ccccc2)cc1	17.4*	-2.0	0.2	-0.8	0.9	-1.4	-1.8	0.0
